Bioassay records as filed in PubChem BioAssay.
LmPK inhibitor – qHTS Assay for Inhibitors of Leishmania Mexicana Pyruvate Kinase (LmPK). Q27686. purified LmPK, Kinase-Glo ATP luminescence, 1 h. Potency, µM (series often up to 57.5 µM), inactives show at the highest dose activity change, negative = inhibition, most hits filed as inhibitors. 0.37% of 290,000 active. AID 1721, 2009; note: potency is the fitted concentration of half-maximal effect; % is set by controls: 0 for no effect and ±100 for the full control effect
Target sequence (Q27686 whole entry, looked up): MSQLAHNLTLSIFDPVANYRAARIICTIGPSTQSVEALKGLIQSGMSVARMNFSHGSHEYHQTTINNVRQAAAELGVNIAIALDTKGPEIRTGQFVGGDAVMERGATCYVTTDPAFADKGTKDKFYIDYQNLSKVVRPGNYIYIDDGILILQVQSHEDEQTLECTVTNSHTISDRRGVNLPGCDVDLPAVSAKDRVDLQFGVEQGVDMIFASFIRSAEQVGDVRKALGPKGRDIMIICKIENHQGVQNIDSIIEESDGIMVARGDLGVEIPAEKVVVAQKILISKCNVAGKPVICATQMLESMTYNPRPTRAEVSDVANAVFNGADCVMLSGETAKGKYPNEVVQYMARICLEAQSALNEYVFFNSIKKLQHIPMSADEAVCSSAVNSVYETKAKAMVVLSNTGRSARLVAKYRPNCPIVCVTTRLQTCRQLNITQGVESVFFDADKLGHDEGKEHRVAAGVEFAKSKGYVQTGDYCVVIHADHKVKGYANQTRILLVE
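Screened at intermediate enzyme activity to detect both inhibitors and activators: LmPK at 0.1 nM, with a 0.5 nM enzyme column as activation reference. PEP 0.5 mM, ADP 0.1 mM; ATP detected by luminescence after 1 h.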
Tb PYK inh – qHTS of Trypanosoma Brucei Inhibitors. TbPYK enzyme, Kinase-Glo Plus ATP luminescence, 45 min. Potency, µM (titrated, usually from 76.8 µM), without a hit: at the top dose activity, negative = inhibition, actives largely listed as inhibitors. 0.12% of 410,000 active. AID 624173, 2012; note: potency is the fitted concentration of half-maximal effect; % is set by controls: 0 for no effect and ±100 for the full control effect; nearly all actives have a fitted effect of over 50% in size
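Assay buffer: 50 mM TEA pH 7.2, 100 mM KCl, 10 mM MgCl2, 0.05% BSA, 0.01% Tween-20. Pyruvate kinase from T. brucei plus substrate met compound, then ADP (130 uM final). Luminescence was read post 45 min RT.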
Shiga inhibitor – A qHTS for Small Molecule Inhibitors of Shiga Toxin. Vero cells, Shiga toxin protein synthesis inhibition reporter. inhibition, % at 38.7 µM. 9.2% of 290,000 active. AID 2315, 2010; in the data active = inhibition mostly above about 28%, no sharp cut-off; inactive = mostly below about 43%; note: 0% is about no effect
CHX counter – Cycloheximide Counterscreen for Small Molecule Inhibitors of Shiga Toxin. cell reporter, cycloheximide protein synthesis inhibition counterscreen. max response, %. 12% of 300,000 active. AID 2314, 2010; in the data active = max response mostly above about 13%, no sharp cut-off; inactive = mostly below about 14%; note: read at 38.3 µM for the half of the compounds with a filed dose; 0% is about no effect
Sm TGR block – qHTS Assay for the Inhibitors of Schistosoma Mansoni Peroxiredoxins. Potency, µM (top dose mostly 114 µM), for the others: at the top dose activity change, negative = inhibition, most hits filed as inhibitors. 3% of 360,000 active. purified TGR, DTNB reduction, TNB absorbance 405 nm. Schistosoma mansoni thioredoxin glutathione reductase (TGR), Q962Y6; note: potency is the fitted concentration of half-maximal effect; % is set by controls: 0 for no effect and ±100 for the full control effect; nearly all actives have a fitted effect of over 60% in size
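Kinetic colorimetric format: TGR-catalysed, NADPH-driven DTNB reduction monitored via TNB absorbance. Enzyme dispensed at 20 nM; compound exposure 15 min at room temperature before reaction start.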
FBPA Giardia inh – qHTS Assay for Inhibitors of Fructose-1,6-bisphosphate Aldolase from Giardia Lamblia; A8B2U2; purified Giardia FBPA; Potency, µM (series often up to 59.6 µM), inactives show at the top dose activity, negative = inhibition, most hits filed as inhibitors; 0.71% of 290,000 active; note: potency is the fitted concentration of half-maximal effect; % is set by controls: 0 for no effect and ±100 for the full control effect; nearly all actives have a fitted effect of over 55% in size
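Giardia FBPA (40 nM reagent) was preincubated 10 min at RT with compound (up to 57.5 uM final), then substrate plus GAPDH/TPI/NAD/arsenate coupling system with diaphorase/resazurin was added; resorufin fluorescence (525/598 nm) was read after 20 min.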
* = called active by the depositor; u = inconclusive; x = no result given; [ ] = dose if it differs, or a comment. The full list was thinned out, with hits kept by preference. Unless noted, calls come from the whole dose curve; as a rule, active = well fitted curve in the direction sought with a large enough effect; inconclusive = small, poorly fitted or top-dose-only effect, or another doubt; inactive = no such curve, though single readings can be large; an effect the other way counts as inactive or inconclusive.

SMILES | LmPK inhibitor | Tb PYK inh | Shiga inhibitor | CHX counter | Sm TGR block | FBPA Giardia inh
O=P(O)(O)OC[C@@H](O)CO | x | 0% | x | x | x | x
COC(=O)c1ccc(N2C(=O)CC(N(C)Cc3ccccc3)C2=O)cc1 (stereo not drawn) | 0% | -5% | -11 | 1 | -4% | 5%
COc1ccc(/C=C/C(=O)NCC2COc3ccccc3O2)cc1OC (stereo not drawn) | 2% | 3% | 12 | 8 | 6% | 3%
CCN1CCOC(=O)C1CC(=O)Nc1cc(Cl)ccc1OC (stereo not drawn) | x | -8% | x | x | 14µM* | x
CCOC(=O)c1cn2nc(Oc3cccc(F)c3)ccc2n1 | 0% | 3% | 49 | 31* | -5% | 0%
O=C(NCc1ccccc1)c1cnc(Cl)c(Cl)c1 | 1% | -5% | 20 | 23* | 8% | 13%
COC(=O)c1cc(C#N)c(SCc2ccccc2)nc1C | 1% | -8% | -21 | 9 | -4% | 5%
CCn1ccnc1CN(C)C(=O)c1cc(COc2ccccc2SC)on1 | -5% | -3% | 96* | 53* | -10% | -4%
CC1=CC2(O)OCCN(CCO)C2=CC1=O (stereo not drawn) | -17% | -24% | 11 | 1 | 20µM* | u
COc1cccc(OCc2nc3ccccc3n2CCOc2ccc(C)cc2)c1 | x | -2% | x | x | 7% | x
CCOC(=O)c1ccc(NC(=O)N2CCOc3ccccc32)cc1 | x | -2% | x | x | 8% | x
COc1cccc([C@@H]2Oc3ccc(Br)cc3C(=O)[C@H]2O)c1 | x | x | x | x | x | -2%
Cc1cccc(-n2c(C)cc(C(=O)C(=O)Nc3ccccc3F)c2C)c1C | x | -6% | x | x | 5% | x
COc1ccc(-n2c(C)cc(C(=O)CSc3nnc(-c4ccoc4C)n3C)c2C)cc1 | 0% | -4% | 12 | 2 | 0% | u
O=C(Nc1cccc(Cl)c1)OCCOCCOC(=O)Nc1cccc(Cl)c1 | x | 2% | x | x | x | x
CC(C)=NNc1nc(-c2ccccc2)c(C)s1 | 7%[11.5 µM] | -8% | 104* | 36* | -17% | -9%
CC(NC(=O)c1ccc(N(C)C)cc1)C1CC2CCC1C2 (stereo not drawn) | 9% | 2% | 106 | 14* | 2% | -3%
COc1ccc(S(=O)(=O)N2CCN(c3ccc(Cl)c(Cl)c3)CC2)c2ccccc12 | x | 3% | x | x | 5% | x
Cc1c(Nc2cc(N3CCOCC3)c3nonc3c2[N+](=O)[O-])c(=O)n(-c2ccccc2)n1C | 0% | x | -9 | -1 | 18µM* | 0%
CC(C)[n+]1ccn(C2=C([O-])c3ccccc3C(=O)/C2=N\S(=O)(=O)c2ccccc2)c1 | -4% | 1% | -9 | -1 | 45µM* | u
CC1=C(C(=O)O)N2C(=O)C(NC(=O)C(N)C3=CCC=CC3)C2SC1 (stereo not drawn) | x | x | x | x | x | 7.9µM*
O=C(c1ccco1)n1nc(-c2ccccc2)nc1NCc1ccccc1Cl | x | 12% | x | x | 6% | x
CCNc1ncc2nc(-c3cccc(C#N)c3)c(=O)n(Cc3cccc(OC)c3)c2n1 | x | x | x | x | x | 5%
Cc1ccc(N(CC(=O)N2CCCCCC2)S(C)(=O)=O)cc1 | x | -9% | x | x | x | x
CCn1ncc(/C=C/C(=O)NCc2cnn(C)c2C)c1C | 0% | -3% | 3 | -4 | 13% | -1%
SMILES | LmPK inhibitor | Tb PYK inh | Shiga inhibitor | CHX counter | Sm TGR block | FBPA Giardia inh
CCC(=O)N1CCc2cc(S(=O)(=O)NCCC(=O)Nc3ccc(OC)c(Cl)c3)ccc21 | x | 2% | x | x | 2% | x
Cc1ccc2oc(C(=O)N(C)CCC(O)c3ccccc3)c(C)c2c1 (stereo not drawn) | -2% | -3% | 22* | 13 | -13% | -9%
COc1ccc(/C=C/N(CCc2ccc(OC)c(OC)c2)C(=O)c2ccccn2)cc1 | x | x | x | x | x | -5%[12.9 µM]
O=C1CC(SCCc2nc3ccccc3[nH]2)C(=O)N1c1ccc(Cl)cc1 (stereo not drawn) | 4% | -6% | -5 | -1 | u | -2%
CC(C)c1nn2c(=O)cc(COC(=O)c3ccccc3NC(=O)C3CCCCC3)nc2s1 | x | -7% | x | x | -1% | x
Cc1cc(NCCCn2ccnc2)n2ncc(-c3ccc(Cl)cc3)c2n1 | -2% | -2% | 83* | 40* | 11% | 6%
Cc1ccc(NC(=O)c2ccc(-n3cccn3)c([N+](=O)[O-])c2)cc1C | 0% | -6% | 45* | 34* | 11µM* | -23%
CCN1C=C(Cc2cccs2)C2=C(C1)C(c1cccs1)C(C#N)=C(N)O2 (stereo not drawn) | 8% | -2% | -23 | -1 | 22µM* | u
CCOC(=O)C1(CC2CC2)CCN(C(=O)c2ocnc2C)CC1 | -7% | 0% | 76* | 44* | -9% | 2%
O=C1OC(c2ccccc2)=C/C1=C/c1cccs1 | -26% | -15% | 25 | 2 | -34% | 3%
COc1ccc(Cl)cc1NC(=O)c1cc(S(=O)(=O)NC2CCCCCC2)ccc1F | x | 1% | x | x | 13% | x
Cc1ccc(C(=O)Nc2ncc(Cc3ccc(F)cc3)s2)o1 | -1% | -2% | 156* | 41* | 2% | -4%
O=c1c(-c2cccs2)nc2cnc(N3CCNCC3)nc2n1C1CC1 | x | x | x | x | x | 0%
COc1ccc(/C(O)=C2/C(=O)C(=O)N(c3ncccn3)C2c2ccc(C(C)(C)C)cc2)cc1 (stereo not drawn) | -4% | x | 16 | 1 | 1% | 8%
CC(=O)N1CCc2cc(S(=O)(=O)NC(C(=O)NCc3ccccc3)C(C)C)ccc21 (stereo not drawn) | -2% | 0% | 1 | -3 | -8% | 0%
COc1cccc(NC(=O)CC(C)S(=O)(=O)c2ccc3c(c2)NC(=O)CO3)c1 (stereo not drawn) | x | 4% | x | x | -8% | x
CCc1cc2cc(C)ccc2nc1SCC(=O)N1CCN(C(=O)c2ccco2)CC1 | 4% | 1% | -4 | -2 | u | 12%
CCOC(=O)c1sc(NC(=O)Cc2ccc(C)cc2)nc1C | 0% | -1% | 21 | 14 | x | -3%
CCOC(=O)c1cc(C#N)c(SCC(=O)Nc2ccc(C(C)=O)cc2)[nH]c1=O | 3% | 3% | 47* | 17* | -6% | 15%
NC(=O)C1CCCNC1 (stereo not drawn) | -5% | 2% | -6 | -3 | 28µM* | 7%
Cc1oc(-c2ccccc2F)nc1CS(=O)(=O)CC(=O)NC1CCCC1 | 3% | -1% | -6 | -3 | 40µM* | 0%
CNC(=O)C1Cc2ccccc2CN1S(=O)(=O)c1cccs1 (stereo not drawn) | -1% | -14% | -15 | -2 | -4% | -2%
O=C(CSc1ccccc1)NC1CC1 | x | -1% | x | x | x | x
COc1ccccc1NC(=O)N[C@@H](Cc1c[nH]c2ccccc12)C(=O)NN | 1% | -2% | 2 | -2 | -10% | 6%
O=C(c1cccc(F)c1)n1nnc2ccccc21 | 0% | -2% | 49 | -3 | 35µM* | 1%
